According to PubChem BioAssay AID435019 (Southern Research Specialized Biocontainment Screening …, 2010):
Among all 2,300 compounds or so, about 1,200 (52%) were called active. The rule behind the calls is not given here. So high a share suggests a set chosen from earlier hits. The list shows a part of the results. Where a call stands in place of a potency, no number is given. Potency and affinity values are given separately.

Assay: mammalian cell cytotoxicity, dose response, cytotoxicity control for M. tuberculosis inhibitor project (AID 435019);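 note: lower values mean fewer viable cells so more cytotoxicity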
Details: cytotoxicity counter-screen; series mostly up to 40 µM

SMILES | outcome
CCOC(=O)COc1ccc2c(c1)C(=O)CC(C)(c1cccnc1)O2 (centres undefined) | inactive
Nc1ccc2oc(-c3cccs3)nc2c1 | inactive
CCOC(=O)c1ccc(N=C(CC)c2c(O)n(C)c(=O)n(C)c2=O)cc1 | inactive
COc1cc(C)ccc1OCCOc1c(C)cc(Cl)cc1Cl | inactive
C=CCc1cc(C)ccc1OCCCC(C(=O)OCC)C(=O)OCC | inactive
C[Se]C[C@@H](N)C(=O)O | inactive
Cc1nc2sccn2c1-c1nc(-c2cc3ccccc3o2)cs1 | inactive
Cc1ccc(NC(=O)COC(=O)CCc2c[nH]c3ccccc23)cc1[N+](=O)[O-] | inactive
C[C@@H]1CN([C@H](C)CO)C(=O)c2cc(NC(=O)Nc3ccc(C(F)(F)F)cc3)ccc2O[C@H]1CN(C)S(=O)(=O)c1cccs1 | inactive
CCOC(=O)CSc1cc(=O)n(C)c2cc(Cl)ccc12 | inactive
O=C(CSc1nc2ccccc2[nH]1)N1c2ccccc2Sc2ccccc21 | inactive
O=c1cc(O)c2sc3nc(-c4cccnc4)cc(C(F)(F)F)c3c2[nH]1 | inactive
CC(C)c1ccc(-c2nn(-c3ccccc3)cc2C(=O)NCC2CCCO2)cc1 (centres undefined) | inactive
COc1ccc(-c2cn3cc([N+](=O)[O-])ccc3n2)cc1OC | inactive
C=CCOc1ccc(/C=N/O)cc1Cl | inactive
O=C(Nc1cccc(Cl)c1)N1CCN(C/C=C/c2ccccc2)CC1 | inactive
Cc1ccc(/C=C/S(=O)(=O)NCC(=O)OCC(=O)Nc2c(F)cccc2F)cc1 | inactive
CC1(C)c2cc(Cl)ccc2-n2c1cc(O)c(-c1ccccc1)c2=O | inactive
O=c1[nH]c(CSc2cccc[n+]2[O-])nc2ccccc12 | inactive
O=C(OCc1ccccc1)/C(=C(\O)c1ccccc1Br)c1ccc(-c2ccccc2)cn1 | inactive
CCCc1cc(=O)[nH]c(SCC(=O)N2CCCC2=O)n1 | inactive
Cc1nc2ccc(OC(=O)c3ccccc3)cc2s1 | inactive

SMILES | outcome
Clc1ccc(-c2ccc(C=Nc3ccc(N4CCOCC4)cc3)o2)c(Cl)c1 | inactive
O=C(CSc1nc2ccccc2nc1N1CCOCC1)N1CCN(c2ccccc2)CC1 | inactive
CC(C)OC(=O)CSc1nc2ccccc2s1 | inactive
C1=C(c2c[nH]c3ccccc23)CCNC1 | inactive
COc1ccc(N2CN=C3SCC(=O)N3C2)cc1 | inactive
CCn1nnc(-c2ccc(N)cc2)n1 | inactive
Nc1ccc(CCc2ccc(N)cc2)cc1 | inactive
Cc1cc2cc(CNC(=O)NC3CCCCC3)ccc2[nH]1 | inactive
O=C(/C=C/c1ncc(C(F)(F)F)cc1Cl)OCc1ccccc1 | inactive
Cc1ccc(NC(=O)COc2ccc(-n3ccnc3)cc2)cc1Cl | inactive
Cc1ccc(-c2nnc(NCc3nc4ccccc4[nH]3)c3ccccc23)cc1S(=O)(=O)N1CCCCC1 | inactive
CCNCC(=O)N1c2ccccc2CCc2ccc(NC(=O)OC(C)C)cc21 | inactive
CCc1c(C)sc(NC(=S)N2CCN(CC)CC2)c1C(=O)OC | inactive
COC(=O)c1c(NC(=O)C(=O)N2CCCC2)sc2c1CC(C)(C)OC2 | inactive
Cc1ccc(N=Nc2c(C)[nH]n(C(N)=S)c2=O)cc1 | inactive
O=C1NCCC/C1=N\Nc1ccc(Br)cc1 | inactive
COC(=O)CNC(=O)CSc1nc2sc(-c3ccccc3)cc2c(=O)n1-c1ccccc1 | inactive
Cc1ccc(NC(=O)c2sccc2-n2cccc2)c(C)c1 | inactive
CCCCCCCCCCOC(=O)Cn1c(COc2ccc(Cl)cc2)[n+](C)c2ccccc21 | inactive
Nc1nonc1C(=O)NCCNCc1c(OCc2ccccc2F)ccc2ccccc12 | inactive
Cn1ccnc1C(O)c1cc(C(C)(C)C)c(O)c(C(C)(C)C)c1 (centres undefined) | inactive
C(=N\Nc1nc(-c2ccccc2)cs1)/c1ccncc1 | inactive

SMILES | outcome
Cc1cccc(NC(=O)CCSc2nnc(Cc3ccccc3)o2)c1 | inactive
COC(=O)c1cccc(OC(N)=O)c1 | inactive
c1ccc(Cn2c3ccccc3c3nnc(SCCN4CCCCC4)nc32)cc1 | inactive
CC(=O)c1c(C)n(C)c2ccc(OC(=O)c3ccc([N+](=O)[O-])cc3)cc12 | inactive
COC(=O)CSc1ncnc2c1cnn2-c1ccc(C)cc1C | inactive
CCc1n[nH]c(=S)n1/N=C/c1ccc(-c2ccc(Br)cc2)o1 | inactive
NC(=S)N/N=C/c1ccc(-c2ccccc2)o1 | inactive
Cc1onc(-c2ccccc2Cl)c1C(=O)Oc1cccc2cccnc12 | inactive
CCOC(=O)c1ccc(-c2c(-c3ccc4c(c3)OCO4)noc2C)cc1F | inactive
O=c1c(C=Nc2ccc(Oc3ccccc3)cc2)c[nH]n1-c1cccc(Cl)n1 | inactive
Cc1nc2scc(-c3cccs3)c2c(=O)n1-n1cccc1 | inactive
O=C(O)/C=C/C(=O)Nc1ccc(-c2ccccc2)cc1 | inactive
O=[N+]([O-])c1cc(C=Nc2ccc3ccccc3c2)ccc1Br | inactive
Cc1ccc(S(=O)(=O)CNC(=S)c2ccc3ccccc3c2)cc1 | inactive
Cc1ccc(N2CCN(C(=O)c3cn(CC4CCCCC4)nn3)C(C)C2)cc1 (centres undefined) | inactive
O=c1c2ccccc2nc(/C=C/c2ccccc2)n1-c1ccc(O)cc1 | inactive
CCCC1CCC(C(=O)Nn2c(C)nc3ccccc3c2=O)CC1 (centres undefined) | inactive
Cc1ccc2[nH]c(C(=O)NN=C3CCCCC3)c(-c3ccccc3)c2c1 | inactive
CCc1cc(C(=O)Nc2ccc(C)cc2Br)cs1 | inactive
C/C(=N\NC(=O)COc1ccc(C)cc1Br)c1cc([N+](=O)[O-])cs1 | inactive
COc1ccccc1N1C(=O)NC(=O)/C(=C/c2ccc([N+](=O)[O-])s2)C1=O | inactive
Cc1cccc(CSc2nc3c(c(-c4cccs4)c2C#N)CN(C)CC3)c1 | inactive

SMILES | outcome
COc1cc(/C=N/NC(=O)COc2ccc(C)cc2)ccc1OC(=O)c1cccs1 | inactive
CCCCCCOc1ccc(/C=C/C(=O)N2CCOCC2)cc1OC | inactive
CC[N+](C)(CC)CCCCOc1ccc2c(c1)C(=O)c1cc(OCCCC[N+](C)(CC)CC)ccc1-2 | inactive
CCCOc1ccc(-c2cnc(SCC(N)=O)nc2N)cc1 | inactive
O=C(/C=C/c1ccco1)Oc1ccc(C(=S)N2CCOCC2)cc1 | inactive
COc1ccc(NC(=O)NC(C)C2CC3CCC2C3)cc1 (centres undefined) | inactive
Nc1ccc(-c2nc3nc(N)nc(N)c3nc2-c2ccc(N)cc2)cc1 | inactive
CN1CCN(C(=O)/C=C/c2cn(-c3ccccc3)nc2-c2ccc3c(c2)OCCO3)CC1 | inactive
Cc1ccc(C(=O)COC(=O)C2CC(=O)N(c3nc(-c4ccccc4)cs3)C2)cc1C (centres undefined) | inactive
CCCCCCCCNC(=O)CCNC(=O)c1ccc(C(C)(C)C)cc1 | inactive
CCCCCCCCCCCCCCCC(=O)NCCO | inactive
CCc1ccc(NC(=O)c2ccc(C3SCC(=O)N3CCc3ccccc3)cc2)cc1 (centres undefined) | inactive
O=C1N[C@@H](Cc2ccccc2)C(=O)N2[C@H]3Nc4ccccc4[C@@]3([C@]34C[C@H]5C(=O)N[C@@H](Cc6ccccc6)C(=O)N5[C@H]3Nc3ccccc34)C[C@@H]12 | inactive
CCOC(=O)CSc1nc(C)c(C(=O)OCC)s1 | inactive
Cc1cc(C2N=C(N)Nc3nc4ccccc4n32)c(C)n1-c1ccccc1Cl (centres undefined) | inactive
CN1OC(COC(=O)c2ccc(Cl)cc2Cl)CC1c1ccccc1 (centres undefined) | inactive
CCC(C)Nc1nc2c(C)cccn2c(=O)c1C=Nc1ccc(OC)cc1 (centres undefined) | inactive
CC(=O)O[C@H]1C[C@@]2(C)[C@@H](C[C@@H](O)[C@H]3[C@@]4(C)CC[C@@H](O)[C@@H](C)[C@@H]4CC[C@@]32C)/C1=C(\CCC=C(C)C)C(=O)O | inactive
CN(CCCC1CCCC1)C(=O)CCc1nnc(-c2ccccc2)o1 | inactive
O=C(Nc1ccc2nsnc2c1)NC1CCCCC1 | inactive
COC(=O)c1ccc(-c2ncc(-c3cccc4ccccc34)o2)cc1 | inactive
COc1cc(C)c(/C=C/C(C)=C/C=C/C(C)=C/C(=O)O)c(C)c1C | inactive

SMILES | outcome
CC1(C)OC(=O)C(=NNc2ccc(Cl)cc2)C(=O)O1 | inactive
Cc1ccc(NC(=O)c2cnc(SCC(=O)NCC3CCCO3)n(C)c2=O)cc1C (centres undefined) | inactive
CCn1c(SCC(=O)OC2CCCCC2)nc2ccccc2c1=O | inactive
Cn1c(CNc2nc(-c3ccccc3)cs2)nnc1SCC(=O)OC1CCCCC1 | inactive
CCOc1ccc(NC(=S)Nc2cc(-c3ccccc3)[nH]n2)cc1 | inactive
CCCc1ncc(CN2CCCC(C(=O)Nc3ccc(-c4cccc(OC)c4)cc3)C2)cn1 (centres undefined) | inactive
CCCc1ccc(NC(=O)C2CCN(c3cnccn3)CC2)cc1 | inactive
Cc1cc(C)c2nc(N3CCCC(C(=O)N4CCN(c5ncccn5)CC4)C3)sc2c1 (centres undefined) | inactive
Cc1ccc(C)c(N2CCN(C(=O)c3ccc4nc(N5CCOCC5)sc4c3)CC2)c1 | inactive
C[C@]12CCC(=O)C[C@@H]1CC[C@@H]1[C@@H]2CC[C@]2(C)C=CC[C@@H]12 | inactive
NC(=O)N1CCC2(CC1)NC(=O)N(c1ccccc1)N2 | inactive
Cc1cc(C)nc(-n2nc(C)cc2NC(=O)CN2CCC(C)CC2)n1 | inactive
O=C(c1cc2cc(F)ccc2[nH]1)N(Cc1cccnc1)CC1CCCN(C2CCCCC2)C1 (centres undefined) | inactive
CC1(CCc2ccccc2)NC(=S)N(c2ccc(Cl)cc2)N1 (centres undefined) | inactive
COC(=O)CSc1nnc(CNc2ccc(Cl)cc2)n1-c1ccccc1 | inactive
O=C(C[n+]1ccc(C(=O)N/N=C/c2ccc(O)cc2)cc1)c1ccccc1 | inactive
COc1ccccc1-n1cc2c([N+](=O)[O-])cc([N+](=O)[O-])cc2n1 | inactive
Nc1cc([N+](=O)[O-])cc2oc(-c3ccccc3)cc12 | inactive
CCCCNc1nc(N(C)c2ccccc2)nc(-n2ccnc2)n1 | inactive
COC(=O)c1ccc(CSc2nc3cc(Cl)ccc3o2)cc1 | inactive
O=C(CSc1nc2cc(Cl)ccc2o1)c1cccs1 | inactive
